KB-3-1 cytotox – KB-3-1 parental cell cytotoxicity; KB-3-1 viability, CellTiter-Glo ATP luminescence, 72 h; Potency, µM (titrated, usually from 46.1 µM), usual class: cytotoxic; 400,000 tested, 1.4% active; further: on the % scale 0 is the no-effect control and ±100 the full control effect; nearly all actives have a fitted effect of over 60% in size
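Here the drug-naive KB-3-1 line serves as comparator for MDR sub-line selectivity; cells received compound titrations, 72 h at 37 °C, then CellTiter-Glo readout.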
SW480 rerep – inducers of DNA re-replication in SW480 colon cancer cells; SW480 DNA re-replication, Hoechst DNA content imaging, 48 h; Potency, µM (doses to about 46.1 µM), for the others: top-dose re-replication activation, usual class: activators; 340,000 tested, 1.8% active; AID 624297; further: % of control where 0% means no effect; nearly all actives have a fitted effect of over 55% in size
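Treated cells incubate 48 hr (37 C, 5% CO2), are stained 40 min with Hoechst, and nuclear fluorescence is enumerated; a rise in nuclei with high DNA signal marks re-replication.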
TSG101-PTAP inh – blocks PTAP/TSG101 interaction to inhibit HIV-1 budding; Q99816; Fluorescence polarization, FITC-PTAP peptide / Tsg101 binding; Potency, µM (series often up to 115 µM), inactives show at the highest dose activity change, negative = inhibition, usual class: inhibitors; 340,000 tested, under 10 active; active means well fitted inhibition curve with a large enough effect in the main read-out, with a control signal flat, not every such curve was filed as active; inconclusive means small, poorly fitted or top-dose-only effect, or effect the other way, or a change in a side signal; inactive means no such curve, though single readings can be large or run the other way; further: % of control where 0% means no effect
Target sequence (Q99816 whole entry, looked up): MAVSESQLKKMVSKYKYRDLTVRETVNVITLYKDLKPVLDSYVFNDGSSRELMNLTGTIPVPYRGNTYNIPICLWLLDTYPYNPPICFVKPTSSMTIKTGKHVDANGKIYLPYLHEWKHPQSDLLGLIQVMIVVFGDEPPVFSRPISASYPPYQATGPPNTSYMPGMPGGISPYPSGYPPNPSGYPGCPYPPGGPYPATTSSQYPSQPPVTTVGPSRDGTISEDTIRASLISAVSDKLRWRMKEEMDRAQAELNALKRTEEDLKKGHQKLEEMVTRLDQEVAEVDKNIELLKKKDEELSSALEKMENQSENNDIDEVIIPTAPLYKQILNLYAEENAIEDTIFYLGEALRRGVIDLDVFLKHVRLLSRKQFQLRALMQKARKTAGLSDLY
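Fluorescence polarization binding of Tsg101 binding domain (10 uM final) to FITC-labeled PTAP peptide (50 nM final) in HEPES pH 7.5 buffer with NaCl, Tween 20, EDTA, TCEP. Compounds added before peptide; binding 20 min at RT.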
MCF10A rereplic – induces DNA re-replication in MCF 10a normal breast cells; Potency, µM (top dose mostly 46.1 µM), inactives show top-dose activity, positive = re-replication, hits mostly activators; 350,000 tested, 2.9% active; AID 624296; MCF 10A DNA re-replication, Hoechst nuclear intensity, 48 h; further: % of control where 0% means no effect; nearly all actives have a fitted effect of over 50% in size
RGS4 inhibitor – blocks human RGS4-accelerated GTP hydrolysis; P49798; Transcreener GDP fluorescence polarization, RGS4-accelerated GTP hydrolysis; Potency, µM (titrated, usually from 114 µM), for the others: at the top dose activity change, negative = inhibition, hits mostly inhibitors; 390,000 tested, 0.039% active; AID 504845; further: on the % scale 0 is the no-effect control and ±100 the full control effect; nearly all actives have a fitted effect of over 75% in size
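MLSMR compounds (23 nl, pin-transferred) preincubated 10 min at room temperature with a 500nM (2x) first reagent, then RGS4 at 900nM (2x) plus Transcreener GDP mix added; fluorescence polarization (620/688 nm) read before and after 90 min at 30 °C.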
KB-V1 cytotox – kills drug-selected multidrug resistant KB-V1 cells; KB-V1 MDR cells viability, CellTiter-Glo, 72 h; Potency, µM (doses to about 46.1 µM), actives largely listed as cytotoxic; 400,000 tested, 3.4% active; AID 1347076; further: on the % scale 0 is the no-effect control and ±100 the full control effect; nearly all actives have a fitted effect of over 60% in size
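Readout: CellTiter-Glo luminescence, 10 min after addition. Cells: KB-V1 MDR subline, 72 h at 37 degrees C with compound. Analysis: corrected, normalized data fitted to concentration-effect curves.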
Numbers without * were called inactive; i = inactive; ? = inconclusive; / = not tested or not shown; [ ] = another dose, or the depositor's remark. Compounds with a hit are over-represented: about 6.6% of the library has one in this group of screens. Unless noted, the call rests on the fitted dose curve; in most records, active means well fitted curve in the direction sought with a large enough effect; inconclusive means small, poorly fitted or top-dose-only effect, or another doubt; inactive means no such curve, though single readings can be large; an effect the other way counts as inactive or inconclusive. Potency means the concentration at half of the fitted maximal effect.

SMILES	KB-3-1 cytotox	SW480 rerep	TSG101-PTAP inh	MCF10A rereplic	RGS4 inhibitor	KB-V1 cytotox
C[C@@]12C(=O)Nc3ccccc3C(=O)N1[C@H]1c3cc(Cl)ccc3OC[C@@H]1[C@@H]2c1ccccc1	?	?	-3.4%	7.31µM*	5.2%	?
CC(C)(C)n1nnnc1C(c1cc2cc3c(cc2[nH]c1=O)OCCO3)N1CCSCC1 (centres undefined)	i	-2.6%	-9.5%	-12.4%	-4.5%	i
CCOC(=O)CC/C(=N\NC(N)=O)c1ccc(OC)c(Cl)c1	i	-4.2%	-1.6%	-2.2%	5.9%	8.2µM*
CCCCCCCCCCCCC/C=C/[C@@H](O)[C@H](CO)NC(C)=O	/	/	/	/	i	/
CC12CCC(O)CC1=CCC1C2CCC2(C)C3=NN=CC3CC12 (centres undefined)	?	?	-3.5%	18.4µM*	-11.0%	?
O=C(Cn1c(C(=O)N2CCN(C3CCCCC3)CC2)cc2sccc21)c1ccccc1	?	-4.2%	-4.0%	1.3%	-1.5%	6.51µM*
COc1ccc(C=O)cc1COc1ccc2c(c1)OCO2	?	3.66µM*	-2.0%	?	10.2%	?
CN(C)CCCN1C(=O)c2cccc3c([N+](=O)[O-])ccc(c23)C1=O	23.1µM*	5.8µM*	-23.4%	5.8µM*	19.7%	?
CCCNC(=O)Cn1c(SCc2ccccc2C)nc2ccncc21	?	/	/	/	-4.4%	?
O=C(NCc1ccc2c(c1)OCO2)c1ccc(Cl)c(S(=O)(=O)NCc2ccccc2)c1	i	-1.1%	5.0%	?	-46.5%	23.1µM*
Cc1c(C(=O)Nc2cccc(C(F)(F)F)c2)sc2nc[nH]c(=O)c12	i	/	/	/	23.1%	i
CCCCNc1c(-c2cccc(SC(C)CC)c2)nc2ccc(Cl)cn12 (centres undefined)	?	-5.9%	-4.0%	?	-18.5%	?
O=C(CCn1c(=O)[nH]c2ccsc2c1=O)N1CCN(c2cccc(Cl)c2)CC1	20.6µM*	4.8%	-8.9%	?	-33.5%[56.9 µM]	i
Cc1cc(C(=O)CCl)c(C)n1CCc1ccc(Cl)cc1	?	5.17µM*	-1.6%	16.4µM*	-28.3%	?
CCC1=C[C@@H]2CN(C1)Cc1c([nH]c3ccccc13)[C@@](C(=O)OC)(c1cc3c(cc1OC)N(C)[C@@H]1[C@@](O)(C(=O)OC)[C@H](OC(C)=O)[C@]4(CC)C=CCN5CC[C@]31[C@@H]54)C2	/	1.19µM*	/	67.1%	/	/
CC1(C(=O)Nc2ccc3c(c2)OCO3)CCN1C(=O)Cc1ccc(-c2ccccc2)cc1 (centres undefined)	11.6µM*	/	/	/	/	3.26µM*
O=C(CSC1=NNC(c2ccccn2)S1)Nc1cccc(Cl)c1 (centres undefined)	i	?	-5.2%	?	-29.8%	i
O=C1NC(c2ccccc2)=C(c2ccccc2)C1=O	i	-5.7%	-1.5%	-3.8%	9.4%	i
CCOc1ccc(S(=O)(=O)Nc2ccc(Cl)cn2)c(C)c1C	?	-6.9%	-9.4%	-0.7%	7.0%	23.1µM*
COc1ccc(NC(=O)Cn2ncc(Cl)c(Cl)c2=O)cc1S(=O)(=O)N1CCOCC1	i	4.61µM*	-4.7%	4.11µM*	-22.2%	i
O=c1cc(-c2ccccc2)oc2ccc(Cl)cc12	i	0.1%	1.5%	-1.4%	15.7%	20.6µM*
O=C(Oc1ccccc1C(=O)Nc1ccccc1)c1ccccc1Br	11.6µM*	14.6µM*	-6.3%	5.17µM*	1.0%	16.4µM*
COc1ccc(Cn2c(C(=O)O)c(CNCCc3ccccc3Cl)c3ccc(C)cc32)cc1	?	/	/	/	-0.8%	?
CCOc1ccc(-n2c(C)c(C(=O)OC)c3cc(O)ccc32)cc1	i	-0.7%	-1.4%	-8.5%	-18.9%	i
CCN1C(=O)[C@H]2[C@@H](c3ccc(-c4ccc(Cl)c(Cl)c4)cc3)N3CCCC[C@@]3(C(=O)OC)[C@H]2C1=O	?	-5.8%	3.3%	22.1%	-8.4%	?
O=c1ccc2cc3c(-c4ccccc4)coc3cc2o1	18.4µM*	0.4%	-2.2%	23.1µM*	7.0%	6.51µM*

High-throughput results from PubChem.
